Measurements taken from PubChem BioAssay AID602405 (Broad Institute, 2012).
The campaign covered roughly 360,000 compounds. About 350 (0.097%) were called active. What follows is part of a selection rich in actives, with near analogues and random picks from the rest. Values without a mark were called inactive. Cut-off read from the data, not from the text of the source: active = inhibition above about 16% (passing the limit was not always enough); inconclusive = no clear call, values can overlap the other calls; inactive = below that.

test system: UDP-N-acetylbacillosamine N-acetyltransferase PglD (Campylobacter jejuni); experiment: blockers of PglD enzyme activity – biochemical, DTNB colorimetric, single point, primary screen (AID 602405); settings: purified PglD enzyme, DTNB colorimetric CoA detection; at 12.5 µM; stronger effect = higher value

SMILES	inhibition
Cc1ccc(C(=O)N/C(=C/c2cccnc2)C(=O)O)cc1	-2.85%
C[C@H]1CN([C@@H](C)CO)C(=O)c2cccc(NC(=O)Nc3ccccc3)c2O[C@H]1CN(C)S(=O)(=O)c1ccc(Cl)cc1	1.05%
CCCNC(=O)N(C)C[C@H]1Oc2ncc(-c3cccc(C#N)c3)cc2C(=O)N([C@@H](C)CO)C[C@H]1C	0.216%
CC(=O)N(C)C[C@H]1Oc2cc(C#CCN(C)C)ccc2S(=O)(=O)N([C@H](C)CO)C[C@H]1C	-4.02%
Cc1noc(C)c1NC(=O)N(C)C[C@H]1OCCCC[C@H](C)Oc2ccc(NC(=O)Nc3ccc4c(c3)OCO4)cc2C(=O)N([C@H](C)CO)C[C@@H]1C	3.46%
O=C(NC[C@@H]1[C@H](c2ccccc2)[C@H](CO)N1CC1CCCC1)c1cccnc1	1.03%
COc1ccc(S(=O)(=O)N(C)C[C@H]2OCCCC[C@H](C)Oc3ccc(NC(=O)Nc4ccc(F)cc4)cc3C(=O)N([C@@H](C)CO)C[C@H]2C)cc1	-0.001%
CN1c2ccc(-c3ccccc3F)cc2[C@H]2[C@H](CCN2C(=O)Nc2cc(F)ccc2F)[C@H]1CO	-0.933%
CCC(=O)Nc1ccc2c(c1)C(=O)N(C)[C@@H]1CC[C@@H](CC(=O)N[C@@H](C)c3ccccc3)O[C@@H]1CO2	2.31%
COc1cccc(S(=O)(=O)N[C@@H]2C=C[C@H](CC(=O)NC3CCC3)O[C@H]2CO)c1	-3.06%
O=C(c1ccc(F)cc1)N1CCCCN2[C@@H](CO)[C@H](c3ccc(-c4ccccc4)cc3)[C@@H]2C1	1.69%
CCCN1C[C@H](C)[C@@H](OC)CN(C)C(=O)c2ccc(NC(=O)C3CCOCC3)cc2OC[C@H]1C	0.0955%
C[C@@H]1CN([C@H](C)CO)C(=O)Cc2cc(NC(=O)C3CCCCC3)ccc2O[C@@H]1CN(C)S(C)(=O)=O	56.5%
CCCC(=O)Nc1ccc2c(c1)C(=O)N(C)[C@H]1CC[C@@H](CC(=O)NCc3cccc(F)c3)O[C@H]1CO2	0.49%
O=C(NNC(=O)c1ccco1)Nc1ccccc1	3.41%
C[C@H]1CN([C@@H](C)CO)C(=O)Cc2cc(NC(=O)c3ccncc3)ccc2O[C@@H]1CN(C)C(=O)Nc1ccccc1	3.86%
CN1C(=O)c2cc(NC(=O)C3CCCCC3)ccc2OC[C@H]2O[C@@H](CC(=O)NC3CCCC3)CC[C@@H]21	-4.23%
C[C@@H]1CN([C@@H](C)CO)C(=O)c2cc(NC(=O)Cc3ccccc3)ccc2O[C@@H](C)CCCCO[C@H]1CN(C)C(=O)Nc1cccc2ccccc12	-0.256%
CC(C)C(=O)Nc1ccc2c(c1)C(=O)N(C)[C@@H]1CC[C@@H](CC(=O)NCCc3ccccc3)O[C@H]1CO2	-3.51%
C[C@H](CO)N1C[C@H](C)[C@H](CN(C)Cc2ccc(C(=O)Nc3ccccc3N)cc2)Oc2c(NC(=O)Nc3ccccc3)cccc2C1=O	1.92%
COc1ccc(-c2ccc3c(c2)O[C@@H](CN(C)CC2CCOCC2)[C@@H](C)CN([C@@H](C)CO)S3(=O)=O)cc1	-0.251%
CCN(CC(=O)Nc1ccc(C)c(S(=O)(=O)N(C)C)c1)Cc1ccccc1	-3.38%

SMILES	inhibition
CCCCC(=O)Nc1ccc(C(=O)NCCCn2ccnc2)cc1	20.6% (active)
CCCc1cn(CC[C@@H]2CC[C@H](NS(=O)(=O)c3ccccc3Cl)[C@H](CO)O2)nn1	-0.55%
CC(C)NC(=O)Nc1ccc2c(c1)C(=O)N([C@H](C)CO)C[C@@H](C)[C@@H](CN(C)S(=O)(=O)c1ccc(Cl)cc1)OCCCC[C@H](C)O2	1.05%
Cc1ccc(S(=O)(=O)NCCC(=O)NCc2ccc(Cl)cc2)cc1C	-81.7%
CCNC(=O)Nc1ccc2c(c1)C(=O)N(C)[C@@H]1CC[C@H](CC(=O)NC3CCCCC3)O[C@H]1CO2	1.07%
COc1ccc(NC(=O)Nc2ccc3c(c2)C(=O)N([C@@H](C)CO)C[C@H](C)[C@H](CN(C)C(=O)Nc2ccccc2)OCCCC[C@@H](C)O3)cc1	1.95%
CCCOc1ccc(F)cc1-c1cc(C(=O)Nc2ccc(F)cc2)[nH]n1	21.5% (active)
O=C(C[C@H]1C[C@@H]2c3cc(NC(=O)C4CCC4)ccc3O[C@@H]2[C@@H](CO)O1)NCCN1CCCCC1	3.36%
C[C@@H]1CN([C@H](C)CO)S(=O)(=O)c2ccc(-c3cccc(C#N)c3)cc2O[C@@H]1CN(C)C(=O)Nc1ccccc1F	-1.07%
CCCNC(=O)C[C@H]1C[C@@H]2c3cc(NC(=O)c4ccc5c(c4)OCO5)ccc3O[C@@H]2[C@@H](CO)O1	-7.26%
CC(C)CCNC(=O)c1[nH]c(C(F)(F)F)nc1-c1ccccc1	-5.32%
C[C@@H]1CN([C@@H](C)CO)C(=O)c2cc(C3=CCCCC3)cnc2O[C@H]1CN(C)CC1CCOCC1	4.78%
N#C[C@H]1[C@@H](c2ccc(-c3ccccc3F)cc2)[C@H](CO)N1C(=O)c1ccccn1	-0.127%
CC(=O)N1C[C@@H]2[C@H](c3ccccc31)[C@H](CO)N2Cc1ccc(Cl)cc1	2.15%
C[C@H]1CN([C@@H](C)CO)C(=O)c2cccc(NC(=O)C3CCOCC3)c2O[C@H]1CN(C)S(C)(=O)=O	-0.415%
O=C(COc1ccc(Br)cc1)OCC(=O)c1ccc[nH]1	0.716%
CN1C(=O)c2cc(NC(=O)C3CC3)ccc2OC[C@@H]2O[C@H](CC(=O)NCC3CCCCC3)CC[C@@H]21	0.676%
Cc1ccc(S(=O)(=O)N2CCC(C(=O)NCC3CCCO3)CC2)cc1 (stereo not given)	34.1% (active)
COCC(=O)Nc1ccc2c(c1)C(=O)N(C)[C@H]1CC[C@@H](CC(=O)Nc3cn(C)nc3C)O[C@@H]1CO2	2.19%
COCC(=O)Nc1ccc2c(c1)OC[C@H](C)N(C)C[C@@H](C)[C@@H](OC)CN(C)C2=O	-0.767%
O=S1(=O)CC(NCc2ccccc2)C(Nc2ccc(Cl)cc2)C1 (stereo not given)	35.4% (active)
O=C([C@H]1[C@H](CO)[C@H]2Cn3c(cccc3=O)[C@@H]1N2Cc1cocn1)N1CCCCC1	-0.522%

SMILES	inhibition
CC(C)CCNC(=O)c1ccc2c(Cl)c3c(nc2c1)CCC3	58.9% (active)
COCC#Cc1ccc2c(c1)O[C@@H](CN(C)C(C)=O)[C@H](C)CN([C@H](C)CO)S2(=O)=O	2.69%
C[C@H](CO)N1C[C@H](C)[C@H](CN(C)S(=O)(=O)c2ccccc2)Oc2cc(Br)ccc2S1(=O)=O	-0.169%
COc1ccc(NC(=O)Nc2cccc3c2O[C@H](CN(C)S(=O)(=O)c2ccc(F)cc2)[C@H](C)CN([C@H](C)CO)C3=O)cc1	2.54%
CO[C@@H]1CN(C)C(=O)c2ccc(NC(=O)C3CCCCC3)cc2OC[C@@H](C)N(Cc2nccs2)C[C@@H]1C	1.22%
C[C@H]1CCCCO[C@H](CN(C)C(=O)CCC(F)(F)F)[C@@H](C)CN([C@@H](C)CO)C(=O)c2cc(NC(=O)Nc3ccc4c(c3)OCO4)ccc2O1	0.932%
CC(C)NC(=O)N[C@H]1C=C[C@H](CC(=O)NCCN2CCCC2)O[C@@H]1CO	0.57%
C[C@@H]1CCCCO[C@H](CN(C)C(=O)C2CCCCC2)[C@@H](C)CN([C@@H](C)CO)C(=O)c2cc(NC(=O)Nc3ccccc3)ccc2O1	-3.55%
COc1ccc(CNC(=O)CN2C(=O)c3ccccc3S2(=O)=O)cc1	-2.12%
CNC(=O)C[C@H]1CC[C@H]2[C@H](COc3ccc(NC(=O)Nc4cccc(C)c4)cc3C(=O)N2C)O1	-0.336%
C[C@@H]1CCCCO[C@H](CN(C)Cc2ccc(C(F)(F)F)cc2)[C@@H](C)CN([C@@H](C)CO)C(=O)c2cc(NC(=O)c3ccncc3)ccc2O1	3.05%
Cc1noc(C)c1NC(=O)N(C)C[C@@H]1Oc2ccc(NS(C)(=O)=O)cc2C(=O)N([C@H](C)CO)C[C@@H]1C	-1.3%
O=C(C[C@@H]1CC[C@H](NC(=O)C2CC2)[C@H](CO)O1)NCc1ccccc1Cl	-4.45%
O=C(Nc1ccccc1)N[C@@H]1CC[C@H](CCn2cc(C3(O)CCCC3)nn2)O[C@@H]1CO	2.19%
COc1cccc(CNC(=O)C[C@@H]2C=C[C@@H](NC(=O)C3CCC3)[C@@H](CO)O2)c1	-2.99%
CO[C@@H]1CC[C@@H]2CCOc3ccc(C#N)cc3C(=O)N(C)C[C@@H](OC)[C@@H](C)C(=O)N(C)C[C@H]1O2	2.01%
CCCNC(=O)N1[C@H](C#N)[C@@H](c2ccc(C3=CCCC3)cc2)[C@H]1CO	10.3%
COc1ccc(NC(=O)Nc2ccc3c(c2)C(=O)N([C@@H](C)CO)C[C@@H](C)[C@H](CN(C)Cc2ccc(Cl)c(Cl)c2)O3)cc1	6.96%
CCC(=O)Nc1ccc2c(c1)C(=O)N(C)C[C@@H](OC)[C@@H](C)CN(Cc1ccccc1F)[C@H](C)CO2	2.28%
COc1ccc(S(=O)(=O)Nc2ccc3c(c2)C(=O)N([C@H](C)CO)C[C@@H](C)[C@H](CN(C)S(=O)(=O)c2ccc(C)cc2)O3)cc1	4.85%
C[C@H]1CN([C@@H](C)CO)C(=O)c2cccc(NC(=O)Nc3cccc4ccccc34)c2O[C@@H]1CN(C)C(=O)NC1CCCCC1	0.764%
